PHOSPHO1 block – blocks human PHOSPHO1 phosphatase activity; recombinant PHOSPHO1, absorbance phosphatase assay; inhibition, % at 13.3 µM; hit rate 1.1% among 290,000; AID 1565; in the data active = inhibition above about 60%
Target sequence (Q8TCT1 whole entry, looked up): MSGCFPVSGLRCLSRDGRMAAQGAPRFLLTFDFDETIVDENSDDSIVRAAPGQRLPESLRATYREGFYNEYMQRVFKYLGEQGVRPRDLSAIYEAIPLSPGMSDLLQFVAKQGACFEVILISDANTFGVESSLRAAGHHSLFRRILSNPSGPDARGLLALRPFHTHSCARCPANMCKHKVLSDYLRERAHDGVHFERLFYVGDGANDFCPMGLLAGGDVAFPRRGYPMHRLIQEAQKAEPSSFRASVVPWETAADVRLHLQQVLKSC
NadD block – inhibitors of Staphylococcus aureus NadD | hit rate 0.78% among 360,000 | purified NadD enzyme, colorimetric absorbance read-out | inhibition, % at 20 µM; in the data active = inhibition above about 26%
SUMO HTRF inh – blocks human SUMOylation mediated by UBC9. HTRF SUMOylation assay, SAE1/SAE2 + UBC9, in vitro. inhibition, % at 35 µM. hit rate 0.36% among 290,000. AID 2006; in the data active = inhibition above about 50%, passing the limit was not always enough
Target sequence (P63279 whole entry, looked up): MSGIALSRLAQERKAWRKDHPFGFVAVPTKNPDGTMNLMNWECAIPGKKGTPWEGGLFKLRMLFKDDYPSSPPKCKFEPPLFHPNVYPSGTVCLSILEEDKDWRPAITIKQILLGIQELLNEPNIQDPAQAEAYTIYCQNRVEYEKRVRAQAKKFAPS
pCIP destab – compounds decreasing mouse p/CIP protein stability | Q05BA5 | F442A p/CIP-EGFP cells, EGFP fluorescence, 16 h | decrease of EGFP signal, % at 10 µM | hit rate 0.01% among 290,000 | AID 1984;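 active = EGFP signal decrease of at least 30% at 10 µM or well 3 SD below plate mean, unless failing retest; inactive = the rest, including hits failing retest or dose response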
Each line names hits and unclear results; the compound was inactive in the other large screens. Hits are enriched below; roughly 1.8% of the tested compounds scored in any of these assays.

N#C/C(=C/c1cn(CC(=O)O)c2ccccc12)C(=O)NCc1ccccc1	pCIP destab 75
CCCCn1c(-c2cccnc2)n[nH]c1=S	none
COc1ccc(/C=N\NC(=O)c2ccccc2F)cc1COc1ccc(F)cc1F	none
Cc1nnc(NC(=O)CCN2C(=O)C3CC=CCC3C2=O)s1 (centres undefined)	none (no result: PHOSPHO1 block, SUMO HTRF inh, pCIP destab)
O=[N+]([O-])c1ccc(Sc2cccc[n+]2[O-])c2nonc12	SUMO HTRF inh 66
Cc1cc([N+](=O)[O-])nn1CCCC(=O)N1CCN(c2ccc(F)cc2)CC1	none
Cc1cc(C)n2c(Br)c(CSc3nc4ccccc4o3)nc2n1	PHOSPHO1 block 79.7
O=C(NC(c1ccc(-c2ccccc2)cc1)c1cnccn1)C1CCN(CCCOc2ccccc2)CC1 (centres undefined)	none (no result: PHOSPHO1 block, SUMO HTRF inh, pCIP destab)
Cc1cc(/C=C2/C(=N)N3C(c4ccccc4)=CSC3=NC2=O)c(C)n1-c1ccc(Cl)cc1	none (no result: PHOSPHO1 block, SUMO HTRF inh, pCIP destab)
O=C(CSc1nn(-c2ccccc2)c(=S)s1)NC(=O)NCc1ccco1	PHOSPHO1 block 78
CNc1cncc(-c2ccc(OC)cc2OC)n1	none (no result: PHOSPHO1 block, SUMO HTRF inh, pCIP destab)
CCOC(=O)CCc1c(C)c2ccc(OCC(=O)N3CCOCC3)c(C)c2oc1=O	PHOSPHO1 block 62
Cc1ccc(/C=C2/SC(=S)N(CCCC(=O)Nc3cc([N+](=O)[O-])ccc3O)C2=O)cc1	NadD block 51
Cc1ccc(C)c(NC(=O)/C(C#N)=C/c2cn(CC(=O)NCc3ccco3)c3ccccc23)c1	SUMO HTRF inh 54
Cc1cccc(NS(=O)(=O)c2ccc(C(=O)NCC3CCCO3)cc2)c1C (centres undefined)	PHOSPHO1 block 61
CC1(c2nc3ccccc3[nH]2)c2ccccc2C(=O)N1C1CC1 (centres undefined)	none (no result: PHOSPHO1 block, SUMO HTRF inh, pCIP destab)
CCCCC(=O)N(C)c1c(C)nc2ccc(C(=O)N(C)Cc3ccco3)cn12	none (no result: PHOSPHO1 block, SUMO HTRF inh, pCIP destab)
COc1cc(-c2nnc(SCc3cc(=O)oc4cc(C)ccc34)o2)cc(OC)c1OC	PHOSPHO1 block 73.5
Oc1ccc(C[C@@H](CN2CCC[C@@H]2CN2C(=S)NC[C@@H]2Cc2ccccc2)N2C[C@H](Cc3ccccc3)N(CCc3ccccc3)C2=S)cc1	none (no result: PHOSPHO1 block, SUMO HTRF inh, pCIP destab)
O=C(c1cccs1)N1N=C(c2ccccc2)CC1c1ccccc1O (centres undefined)	SUMO HTRF inh 66
CC(C)S(=O)(=O)N1CCCC(c2cc(C(=O)Nc3ccc(F)c(Cl)c3)no2)C1 (centres undefined)	none (no result: PHOSPHO1 block, SUMO HTRF inh, pCIP destab)
Cc1[nH]c2ccccc2c1C(=O)CSC(=S)N1CCOCC1	none
CCCC(=O)N1CCC1(C)C(=O)Nc1cc(OC)ccc1OC (centres undefined)	none (no result: PHOSPHO1 block, SUMO HTRF inh, pCIP destab)
Cc1ccc(S(=O)(=O)Nc2c(C)nc3nc[nH]n3c2=O)c(C)c1	none
CC1=NN(c2ccc(C)cc2)C(=O)/C1=C\c1ccc(Br)s1	SUMO HTRF inh 76
Cc1ccc(S(=O)(=O)NNc2nc3ccccc3nc2C(F)(F)F)cc1	PHOSPHO1 block 92
O=C(CCCN1C(=O)/C(=C/c2cccs2)SC1=S)NNC(=O)c1ccccc1O	NadD block 28
Cc1ccc(S(=O)(=O)C(C#N)c2nc3ccccc3nc2N2CCC(C)CC2)cc1 (centres undefined)	SUMO HTRF inh 81
COC(=O)c1ccccc1N=C(SC)N(C)C	PHOSPHO1 block 94
N=C1/C(=C\c2ccc(-c3cccc(Cl)c3)o2)C(=O)N=C2SC=C(c3ccccc3)N12	NadD block 75.4
Cn1cccc1CC(=O)NNC(=S)NC(=O)c1ccc(F)cc1	PHOSPHO1 block 92
C=CCCCCCCCCc1nc(=S)[nH][nH]1	PHOSPHO1 block 60
CCOC(=O)C1(C)/C(=N/Nc2ccc(Cl)cc2)C(=O)C(=O)N1c1ccccc1 (centres undefined)	PHOSPHO1 block 103
CCn1c(-c2cc(-c3ccccc3)sc2N)n[nH]c1=S	PHOSPHO1 block 76.8
C=C1c2cc3c(cc2NC(=S)N1Cc1ccccc1)OCO3	PHOSPHO1 block 69.9
O=C(OCc1cc(=O)n2cc(Br)ccc2n1)C1COc2ccccc2O1 (centres undefined)	none
O=C(O)Cn1cc(C(=S)N2CCOCC2)c2ccccc21	PHOSPHO1 block 88.2
CCOC(=O)C1=C(CSc2nc3c(cc2C#N)CCC3)OC(N)=C(C#N)C1c1ccccc1 (centres undefined)	none
Cc1ccc(S(=O)(=O)Oc2ccccc2[N+](=O)[O-])cc1	none (no result: PHOSPHO1 block, SUMO HTRF inh, pCIP destab)
NC(=S)NN=Cc1ccc(-c2ccc(S(=O)(=O)Nc3ncccn3)cc2)o1	none (no result: PHOSPHO1 block, SUMO HTRF inh, pCIP destab)
CCCCCc1nc2c(=O)n(C)c3ccccc3c2o1	none
COc1ccc(S(=O)(=O)NN=C2CCCCC2)cc1	PHOSPHO1 block 74
COc1ccc(CCNC(=O)C(C)Sc2ccccc2)cc1OC (centres undefined)	PHOSPHO1 block 60
Nc1cc2nn(-c3ccccc3)nc2cc1Cl	SUMO HTRF inh 78
CSc1ncnc2c1ncn2CCCNCCCc1ccccc1	none (no result: PHOSPHO1 block, SUMO HTRF inh, pCIP destab)
O=C(NCCN1CCC(n2c(=O)[nH]c3ccccc32)CC1)c1ccccc1C(F)(F)F	none (no result: PHOSPHO1 block, SUMO HTRF inh, pCIP destab)

Bioassay records as filed in PubChem BioAssay.
